Five molecules from PubChem BioAssay AID624115 (Johns Hopkins Ion Channel Center, 2012) can be followed below.

Screen size: about 4,000 compounds; about 350 (8.8%) were called active.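 The calls were made as follows: active = calcium fluorescence ratio at least three times the spread of buffer wells, meaning a non-specific response in parental cells; inactive = the rest.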 Shown is part of a subset that was picked to be rich in actives.

The nature of this assay: calcium response in parental HEK293 cells, primary screen, counter-screen for MrgX1 agonist project, cell-based, Fluo-4 calcium flux, duplicate, agonist mode (AID 624115). Particulars: parental HEK293, Fluo-4 calcium fluorescence (FDSS), at 10 µM; stronger effect = higher value.
In the case of `CCCCC(=O)N/N=C/c1c(O)n(CC)c(=S)n(CC)c1=O`, the fluorescence ratio F(max-min)/F0 was 78.9 (active).
Consider `O=C(CCN1CCCCC1)NCC(=O)Nc1ccc(Br)cc1C(=O)c1ccccc1`, for which the fluorescence ratio F(max-min)/F0 entry is “inactive”.
As for `CCCCCn1c(=O)c(C(=O)NCc2ccccc2)c(O)c2ccccc21`, the entry is “inactive”; as for `C=CCN1C(=O)C2(C(C(=O)OCC)=C(N)Oc3c2c(=O)oc2ccccc32)c2ccccc21` (stereo not given), “inactive”.
In the case of `COc1ccc(S(=O)(=O)NCc2ccc(C(=O)N3CCC4(CC3)OCCO4)cc2)cc1` it was “inactive”.
